The values that follow come from PubChem BioAssay AID652257 (The Scripps Research Institute Molecular Screening Center, 2013).

Each structure is given as a SMILES string. Where “and” joins values, the source holds several entries; their conditions need not be identical. Equal values may be shown once. Screen size: about 370,000 compounds; about 4,800 (1.3%) were called active. The sample holds actives, similar compounds and a random draw of the others, so the mix is not that of the screen. A number with no mark means an inactive call.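 How the source made its calls: active means inhibition above about 21% made by adding two undisclosed values (limit read from the data); inactive means the rest.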

In the experiment the target is Protein arginine N-methyltransferase 1 (Homo sapiens) (UniProt Q99873). Description: human PRMT1 activity-probe blockers – biochemical, fluorescence polarization, primary screen (AID 652257). As to conditions: recombinant PRMT1, activity-based probe fluorescence polarization; at 2.79 µM; hits give high values. (Polarisation of emitted light reports the rotation of a fluorescent probe.)
Protein arginine N-methyltransferase 1 (Homo sapiens), sequence (Q99873 whole entry, looked up): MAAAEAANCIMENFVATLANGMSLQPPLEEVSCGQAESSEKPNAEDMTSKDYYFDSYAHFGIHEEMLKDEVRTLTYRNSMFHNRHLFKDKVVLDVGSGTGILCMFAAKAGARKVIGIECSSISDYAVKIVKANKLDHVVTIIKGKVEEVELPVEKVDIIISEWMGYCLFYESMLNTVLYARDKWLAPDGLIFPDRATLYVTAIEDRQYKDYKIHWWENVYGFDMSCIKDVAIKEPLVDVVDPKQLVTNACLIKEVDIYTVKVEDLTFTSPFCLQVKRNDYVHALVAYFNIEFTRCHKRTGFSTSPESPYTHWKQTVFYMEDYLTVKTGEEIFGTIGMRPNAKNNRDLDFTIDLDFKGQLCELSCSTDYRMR
With `CCc1ccc(N(C(=O)c2csnn2)C(C(=O)NC2CCCCC2)c2ccncc2)cc1` (centres undefined), the inhibition (commonly the drop in the measured response relative to a control, in per cent) is 0.98%. For `Cc1cc(NC(=O)C(C)SCC(=O)Nc2ccccc2N2CCCCC2)no1` (centres undefined) the value was -2.38%. For `COCCCNC(=O)CC1C[C@H](C(=O)N2CCCCC2)[C@@]2(CCc3ccccc3)c3[nH]c4ccccc4c3CCN2C1=O` (some centres undefined) the value was -2.68%; for `CC(NCc1nc2ccccc2n1C)C12CC3CC(CC(C3)C1)C2` (centres undefined), 5.86%. For `COC(=O)c1ccc(NCc2cc(O)ccc2O)cc1` the value was 28.5% (active); for `CCN1C(=O)[C@H]2[C@@H](c3ccccc3)N[C@]3(CCCN(Cc4ccc(C)cc4)C3=O)[C@H]2C1=O`, -1.43%; for `CCOC(=O)c1ccc(N2C(=O)CC(Sc3nc(O)c(CC)c(=O)[nH]3)C2=O)cc1` (centres undefined), -0.27%. In the case of `O=C(CSc1nnc(COc2ccccc2)n1-c1ccc(Cl)cc1)Nc1ccc2c(c1)OCO2`, the inhibition is 0.01%. As for `Cc1cccc(CCNC(=O)Cn2ncc3c([nH]c4ccc(C)cc43)c2=O)c1`, the inhibition was -0.97%. The same measure for `COc1ccnc(NC(=S)N2CCN(c3ncc(C(F)(F)F)cc3Cl)CC2)c1`: 35.6% (active). Turning to `CCO/C([O-])=N/c1c[n+](N2CCOCC2)no1`, the inhibition is -1.72% and 4.84%. For `Cc1nc2ccc(S(=O)(=O)NCC(=O)NCCN3CCCCC3C)cc2s1` (centres undefined) the value was -0.17%. For `COc1ccccc1C(=O)NN1C(=O)C2C3C=CC(O3)C2C1=O` (centres undefined) the value was 35.6% (active); for `O=C(Nc1ccc(Br)cc1)OCCN1C(=O)CCC12CCC(c1ccccc1)CC2` (centres undefined), -1.94%. For `CC(c1c[nH]c2ccccc12)c1c(-c2ccccc2)n(C)c2ccccc12` (centres undefined) the value was 8.87%; for `Cc1cccc(-n2c(N)c(C(=O)N3CCN(C)CC3)sc2=S)c1`, 78.2% (active); for `CC(C)c1ccc(C2C(C#N)=C(N)Oc3c2oc(CO)cc3=O)cc1` (centres undefined), 2.64%.

Regarding `CCCCn1ccnc1C(=O)c1cccc(S(=O)(=O)N2c3ccccc3CC2C)c1` (centres undefined), the inhibition is -0.73%. For `COc1ccc(C(=O)C(C)OC(=O)c2cccc(S(=O)(=O)Nc3c(C)n(C)n(-c4ccccc4)c3=O)c2)cc1` (centres undefined) the value was -2.91%; for `COc1cc(C(=S)N2CCOCC2)ccc1O`, 24.1% (active). For `COc1ccc(N(CC(=O)N2CCOCC2)S(=O)(=O)c2ccccc2)cc1Cl` the value was 3.25%; for `O=C(Nc1ccc(Cl)cc1)Nc1ccc(Oc2cccnc2)nc1`, 1.37%. The same measure for `CCOC(=O)c1csc(NC(=O)C2CCCN(S(=O)(=O)c3ccc(Cl)s3)C2)n1` (centres undefined): -5.11%; for `COc1ccc(C(=O)Nc2ccc(-n3nncc3C(C)(C)C)cc2)cc1`: 1.48%; for `CC(=O)N(C1=C(Cl)C(=O)c2ccccc2C1=O)c1ccc(C(=O)O)cc1`: 87.5% (active).

Take `Cc1cc(NS(=O)(=O)c2ccc(NC(=O)CSc3nnc(SCc4ccc(F)cc4)s3)cc2)nc(C)n1`: the inhibition was 1.42%. The same measure for `COc1cc2c(cc1OC)C(c1ccccc1Br)NC(=O)C2` (centres undefined): 4.47%; for `Cc1nnc(SCc2cc(=O)[nH]c(N3CCN(Cc4ccccc4)CC3)n2)s1`: -2.63%; for `CCCn1c(C(Cc2ccccc2)NC(=O)COC)nc2ccccc21` (centres undefined): 21.6% (active).

In the case of `O=C(NCC(=O)N1CCN(c2ncc(C(F)(F)F)cc2Cl)CC1)c1ccc(Br)o1`, the inhibition is -1.7%.

`COc1ccc(Nc2nc(-c3cccnc3)nc3ccccc23)cn1`: the inhibition is 25.2% (active). For `Cc1cc(C)cc(NC(=O)N2CCC(N(C)CCC(C)C)CC2)c1` the value was -0.26%; for `CCn1c2ccccc2c2cc(NC(=O)CSc3nnc(-c4ccccc4)n3-c3ccc(C)cc3)ccc21`, -1.61%; for `O=C(COC(=O)c1c(Cl)cccc1Cl)Nc1cccc(S(=O)(=O)NC2=NCCCCC2)c1`, -1.88%. The same measure for `Cc1ccc(OS(=O)(=O)c2ccc(-c3csc(C)n3)s2)c(C)c1`: 27.8% (active); for `O=C(O)C1CCN(C(=O)c2cc(F)cc3c2OCOC3)CC1`: -0.21%; for `Cc1c(NC(=O)/C=C/C(=O)O)cccc1[N+](=O)[O-]`: 70.3% (active). The same measure for `O=C(C[C@H]1C[C@H](C(=O)N2CCOCC2)[C@@]2(CCC3CCCC3)c3[nH]c4ccc(Cl)cc4c3CCN2C1=O)NCc1ccco1`: -5.92%; for `Clc1ccc(C(Cn2ccnc2)OCc2ccsc2Cl)c(Cl)c1` (centres undefined): 1.55%. As to `NC(=O)c1ccc(NC(=O)COC(=O)c2c3c(nc4ccccc24)/C(=C\c2ccc4c(c2)OCO4)CCC3)cc1`, the inhibition is 141% (active). For `O=C(CN1CCN(c2cccc(Cl)c2)CC1)Nc1ccc(S(=O)(=O)N2CCOCC2)cc1` the value was 1.21%; for `O=S(=O)(Cc1nnnn1-c1ccc(Br)cc1)c1ccc(F)cc1`, -3.12%. For `COCCCNc1nc2c(-c3cccc(C)c3)nnn2c2ccc(Cl)cc12` the value was 1.2%.

As for `C[C@@H](NC(=O)c1ccccc1OCC(=O)Nc1ccc(I)cc1)C(=O)N(C)Cc1ccccc1`, the inhibition is -0.05%. For `Cc1cc(NC(=O)C(C)SCC(=O)Nc2cccc(S(=O)(=O)N3CCCCCC3)c2)no1` (centres undefined) the value was 71.1% (active); for `CC1CN(/C=C/C(=O)C(F)(F)F)CC(C)O1` (centres undefined), -0.81%. For `CCOC(=O)c1ccn(-c2nc(-c3ccco3)cc(C(F)(F)F)n2)n1` the value was 3.19%; for `C=CCN(C(=O)[C@@H](CCCC)[C@@H](O)c1ccc(Cl)cc1)c1ccccc1`, -0.47%; for `COc1cc(C2C(C(=O)c3ccco3)=C(O)C(=O)N2c2cc(C)on2)ccc1OCc1ccccc1` (centres undefined), 4.72%. For `COc1ccc(S(=O)(=O)N(C)C[C@@H]2Oc3ccc(NS(=O)(=O)c4cn(C)cn4)cc3C(=O)N([C@@H](C)CO)C[C@@H]2C)cc1` the value was 0.38%.

With `Cc1c[nH]c2cccc(-c3ccc(Cl)cc3)c12`, the inhibition is -0.29%. For `CCOc1ccc(CCNC(=O)COC(=O)C2CCN(c3ccc(C(F)(F)F)cn3)CC2)cc1OCC` the value was -0.97%; for `FC(F)(F)c1cccc(Cn2ccc3ccc(-c4ccc5ccn(Cc6ccccc6)c5c4)cc32)c1`, -0.46%.

For the compound `CN(C)C(CNC(=O)c1cccc(S(=O)(=O)N2CCc3ccccc3C2)c1)c1ccccc1` (centres undefined), the inhibition is 2.65%. Consider `CCOc1ccc(Oc2c(Cl)cnn(-c3ccc(C)cc3)c2=O)cc1`, for which the inhibition was -1.68%.

Regarding `COc1ccc(C(=O)Nc2c(N)nc(SCC(=O)Nc3ccc(C(C)=O)cc3)[nH]c2=O)cc1`, the inhibition was 0.6%. For `Cn1ccnc1SCC(=O)Nc1ccc2c(c1)OCCO2` the value was 5.34%.

With `Fc1ccc(COc2cccc(-c3n[nH]c(=S)o3)c2)cc1`, the inhibition is 31.7% (active). The same measure for `COCCNC(=O)Nc1ccc2nc(-c3ccco3)c(-c3ccco3)nc2c1`: 88.9% (active); for `CC(=O)N1CCCN(C2=Nc3ccccc3Sc3ccccc32)CC1`: -2.73%. For `CC(=O)OCCN1CCCC12CCC(c1ccccc1)CC2` (centres undefined) the value was 2.94%. Take `CCCC[C@H](C(=O)N(CC)c1ccccc1)[C@@H](O)c1ccc2ccccc2c1`: the inhibition is 1.04%.

As to `C[C@H](C(=O)N(C)c1ccccc1)[C@@H](O)c1ccc(Cl)cc1`, the inhibition was -4.72%.

Take `Cc1cc(=O)[nH]c2nnnn12`: the inhibition was -0.07%. For `Cc1n[nH]c(=O)c2c(NC(=O)COC(=O)c3ncc(Cl)c(Cl)c3Cl)oc(C)c12`, the inhibition was 7.67%. For the compound `CN(C)S(=O)(=O)c1ccc(NC(=O)COC(=O)c2n[nH]c3ccccc23)cc1`, the inhibition was -3.56%. The same measure for `COc1ccc(C2NC(=O)N(C)C(C)=C2[N+](=O)[O-])cc1` (centres undefined): -2.65%. For `O=C(NC1CCCCN(Cc2cccc(C(F)(F)F)c2)C1=O)c1ccccc1I` (centres undefined) the value was -1.71%; for `Cc1ccc(/C=C/C(=O)Nc2cc(S(=O)(=O)N3CCCCCC3)ccc2OCC(F)(F)F)o1`, 24.7% (active); for `CCOC(=O)C(C)n1nc(-c2ccccc2)c2ccccc2c1=O` (centres undefined), -2.85%. The same measure for `O=C(C1=C(O)C(=O)N(c2ncccn2)C1c1cccs1)c1ccco1` (centres undefined): -1.95%; for `CC(C)CNc1cccc2c1S(=O)(=O)N(Cc1cn(Cc3ccccc3C(F)(F)F)nn1)Cc1ccccc1O2`: 2.58%.

With `O=S1(=O)c2ccc(N3CCN(Cc4ccccc4F)CC3)cc2Oc2ccccc2CN1Cc1cn(Cc2ccc(Cl)cc2)nn1`, the inhibition is -3.79%. The same measure for `CC1(C)NC(=O)N(CC(=O)Nc2ccc(-c3ccccc3)cc2)C1=O`: -1.42%. The same measure for `CC(C)(C)NC(=O)C(c1cccnc1)N(C(=O)c1cnco1)c1ccc(C(C)(C)C)cc1` (centres undefined): 1.45%; for `C=CCN1C(=O)[C@H](CC(=O)N2CCN(C(=O)OCC)CC2)[C@@]2(C(=O)OCC)CCCC=C12`: 0.65%; for `COc1cc2[nH]c(=S)n(Cc3ccc(F)cc3)c(=O)c2cc1OC`: 1.22%. The same measure for `O=C(CSc1nnc(-c2ccccn2)n1-c1ccc(Cl)cc1)Nc1ccccc1-c1ccccc1`: 0.72%; for `COc1ccc(CCNC2=CC(=O)CC(C)(C)C2)cc1`: -4.15%. As for `COP(=O)(O)CNC(=O)OCc1ccccc1`, the inhibition was -3.79%. For `Clc1ccc(C2=CSC3=Nc4cccc5cccc(c45)N23)cc1` the value was 22.6% (active). For `COc1ccc(/C=N/n2c(C)cc(C)cc2=O)cc1` the value was -4.04%.

Regarding `O=C(CSc1ccc(/C=N/NC(=O)c2cccc(F)c2)o1)Nc1ccccc1`, the inhibition is 2.86%. In the case of `CCOC(=O)[C@]12CCCCC/C=C\1N(Cc1ccc(OC)cc1)C(=O)[C@H]2CC(=O)N1CCOCC1`, the inhibition is 0.54%. As to `CN(C)S(=O)(=O)c1ccc(N/C=C(\[N+](=O)[O-])S(=O)(=O)c2ccccc2)cc1`, the inhibition is 1.43%. On to `O=C(c1ccncc1)N1CC[C@H]2[C@H](CCCN2Cc2ccc(F)cc2)C1`, for which the inhibition is 0.01%.

Consider `COc1cc2c(=O)n(C)c3ccccc3c2cc1OC`, for which the inhibition was 0.5%.

For the compound `CC1CCN(C(=O)CSc2nnc(-c3ccco3)n2N)CC1`, the inhibition is -3.61%.

Take `Cc1ccc(/C=C/C(=O)Nc2ccc([N+](=O)[O-])c(NC(=O)/C=C/c3ccc(C)o3)c2)o1`: the inhibition was 41.1% (active).
